15 compounds from PubChem BioAssay AID1508601 (ICCB-Longwood Screening Facility, Harvard Medical School, 2020) can be followed below.

The nature of test [1]: p53 stabilisation in HPV-positive human cells, imaging, p53-positive nuclei imaging, 24 h, 48 h (AID 1508601). The note with it: 24/48 h.
For test [2], the target named is Cellular tumor antigen p53 (Homo sapiens) (UniProt P04637). The description is as above. The note with it: 24/48 h, stronger effect = higher value.
Where [3] appears, read: measured here: cell number at 24 h, concentration not given here.
Setting [4] is: measured here: cell number at 48 h, concentration not given here.
Where [5] appears, read: measured here: p53 positive nuclei at 24 h, concentration not given here.
[6] abbreviates: measured here: cell number at 24 h, Library stock concentration: 3.33 mM.
The mark [7] stands for this setting: measured here: cell number at 48 h, Library stock concentration: 3.33 mM.
Setting [8] is: Library stock concentration: 3.33 mM.
[9] abbreviates: measured here: p53 positive nuclei at 24 h, Library stock concentration: 3.33 mM.
Setting [10] is: measured here: cell number at 24 h, Library stock concentration: 80 uM.
[11] abbreviates: measured here: cell number at 24 h, Library stock concentration: 400 uM.
Setting [12] is: measured here: cell number at 24 h, Library stock concentration: 2 mM.
The mark [13] stands for this setting: measured here: cell number at 24 h, Library stock concentration: 10 mM.
Where [14] appears, read: measured here: cell number at 48 h, Library stock concentration: 80 uM.
The mark [15] stands for this setting: measured here: cell number at 48 h, Library stock concentration: 400 uM.
Where [16] appears, read: measured here: cell number at 48 h, Library stock concentration: 2 mM.
Setting [17] is: measured here: cell number at 48 h, Library stock concentration: 10 mM.
[18] abbreviates: Library stock concentration: 80 uM.
[19] abbreviates: Library stock concentration: 400 uM.
[20] abbreviates: Library stock concentration: 2 mM.
The mark [21] stands for this setting: Library stock concentration: 10 mM.
The mark [22] stands for this setting: measured here: p53 positive nuclei at 24 h, Library stock concentration: 80 uM.
[23] abbreviates: measured here: p53 positive nuclei at 24 h, Library stock concentration: 400 uM.
[24] abbreviates: measured here: p53 positive nuclei at 24 h, Library stock concentration: 2 mM.
Where [25] appears, read: measured here: p53 positive nuclei at 24 h, Library stock concentration: 10 mM.

Structures are written as SMILES. Values joined by “and” are separate entries in the source; they are usually repeats but may differ in a detail not shown here. Equal values may be shown once. The campaign covered roughly 5,700 compounds. About 85 (1%) were called active. This is one part of a sample in which actives are shown more often than they occur. Rule as the data show it: active = p53-positive nuclei above about 36% (passing the limit was not always enough); inactive = the rest.

Sequence of Cellular tumor antigen p53 (Homo sapiens) (P04637 whole entry, looked up): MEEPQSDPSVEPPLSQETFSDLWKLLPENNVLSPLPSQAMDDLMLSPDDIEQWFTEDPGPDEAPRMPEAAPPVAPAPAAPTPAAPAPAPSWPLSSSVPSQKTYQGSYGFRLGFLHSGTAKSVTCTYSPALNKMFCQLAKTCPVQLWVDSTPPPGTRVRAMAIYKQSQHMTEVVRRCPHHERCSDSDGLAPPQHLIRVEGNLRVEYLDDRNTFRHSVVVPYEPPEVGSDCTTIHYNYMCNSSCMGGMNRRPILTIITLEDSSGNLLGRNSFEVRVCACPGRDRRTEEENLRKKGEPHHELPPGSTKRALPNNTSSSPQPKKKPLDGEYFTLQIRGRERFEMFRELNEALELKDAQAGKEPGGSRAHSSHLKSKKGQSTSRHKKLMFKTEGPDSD

Regarding `O=C1CN(c2ncnc3sccc23)CCN1Cc1ccc(F)cc1`, the nuclei count, normalised amounted to 108% in test [1] (setting [3]) and 111% in test [1] (setting [4]). Moreover, the p53-positive nuclei, normalised in test [2] (concentration not given here) was -0.087% (inactive); in test [2] (setting [5]) it was -0.23%.

In the case of `CC=CCC(C)C(O)C1C(=O)NC(CC)C(=O)N(C)CC(=O)N(C)C(CC(C)C)C(=O)NC(C(C)C)C(=O)N(C)C(CC(C)C)C(=O)NC(C)C(=O)NC(C)C(=O)N(C)C(CC(C)C)C(=O)N(C)C(CC(C)C)C(=O)N(C)C(C(C)C)C(=O)N1C` (configuration not stated), the nuclei count, normalised in test [1] (setting [6]) was 114% and 120%; in test [1] (setting [7]), 120% and 121%. The p53-positive nuclei, normalised in test [2] (setting [8]) is -0.306% (inactive) and -0.666% (inactive); in test [2] (setting [9]) it was -0.452% and -0.338%.

Turning to `Cc1nn(C)c(C)c1-c1ccnc(NCC(C)Oc2cccnc2)n1` (configuration not stated), the nuclei count, normalised in test [1] (setting [3]) came to 103%; in test [1] (setting [4]) it was 101%. Besides, the p53-positive nuclei, normalised in test [2] (concentration not given here) was -0.151% (inactive); in test [2] (setting [5]), -0.079%.

On to `Cc1ncc(-c2ccnc(Nc3ccc(S(C)(=O)=O)cc3)n2)n1C(C)C`, for which the nuclei count, normalised in test [1] (setting [10]) was 104% and 73.6%; in test [1] (setting [11]), 100% and 83.3%; in test [1] (setting [12]) it was 54.9% and 60.1%; in test [1] (setting [6]) it was 46.1%; in test [1] (setting [13]), 36.9% and 37.6%; in test [1] (setting [14]), 105% and 49.6%. The nuclei count, normalised was 89.2% and 61.2% in test [1] (setting [15]); 24.1% and 33.6% in test [1] (setting [16]); 23% in test [1] (setting [7]); 21.8% and 24.6% in test [1] (setting [17]). Besides, the p53-positive nuclei, normalised in test [2] (setting [18]) is 0.106% (inactive) and 10.7% (inactive); in test [2] (setting [19]), 0.447% (inactive) and 4.11% (inactive); in test [2] (setting [20]), 57.6% (inactive) and 42.9% (inactive); in test [2] (setting [8]) it was 60.3% (active); in test [2] (setting [21]) it was 50.8% (inactive) and 49.9% (inactive); in test [2] (setting [22]), 0.00746% and 0.944%. In addition, the p53-positive nuclei, normalised was 0.0769% and 0.14% in test [2] (setting [23]); 34.6% and 11.8% in test [2] (setting [24]); 32.5% in test [2] (setting [9]); 15.1% and 13.6% in test [2] (setting [25]).

Regarding `COc1cc(-c2cccc(C)c2C)nc(N)n1`, the results for the nuclei count, normalised in test [1] (setting [3]) and in test [1] (setting [4]) were 87.1% and 74.8%, respectively. Besides, the figures for the p53-positive nuclei, normalised in test [2] (concentration not given here) and in test [2] (setting [5]) were 0.587% (inactive) and 0.226%, respectively.

For the compound `CN(CC1COc2ccccc2O1)C(=O)Nc1nncs1` (configuration not stated), the figures for the nuclei count, normalised in test [1] (setting [3]) and in test [1] (setting [4]) were 103% and 104%, respectively. For the same compound, the p53-positive nuclei, normalised in test [2] (concentration not given here) is -0.215% (inactive); in test [2] (setting [5]), -0.0697%.

As to `O=C1NCCCc2c1oc1ccc(O)cc21`, the nuclei count, normalised in test [1] (setting [10]) amounted to 99.3%; in test [1] (setting [11]), 92.2%; in test [1] (setting [12]), 96.6%; in test [1] (setting [13]), 89.4%; in test [1] (setting [14]) it was 104%; in test [1] (setting [15]), 99.1%. The nuclei count, normalised was determined as 99.6% in test [1] (setting [16]) and 98.7% in test [1] (setting [17]). Besides, the p53-positive nuclei, normalised in test [2] (setting [18]) is -0.0796% (inactive); in test [2] (setting [19]), -0.0299% (inactive); in test [2] (setting [20]), 0.259% (inactive); in test [2] (setting [21]), 0.273% (inactive); in test [2] (setting [22]) it was -0.0621%; in test [2] (setting [23]), -0.105%. For the same compound, the p53-positive nuclei, normalised came out at 0.32% in test [2] (setting [24]) and 0.126% in test [2] (setting [25]).

Take `O=C1NCCSc2c1sc1ccc(O)cc21`: the nuclei count, normalised stood at 111% in test [1] (measured here: cell number at 24 h, Library stock concentration: 46 uM); 108% in test [1] (measured here: cell number at 24 h, Library stock concentration: 278 uM); 101% in test [1] (measured here: cell number at 24 h, Library stock concentration: 1.67 mM); 56.1% in test [1] (setting [13]); 110% in test [1] (measured here: cell number at 48 h, Library stock concentration: 46 uM); 113% in test [1] (measured here: cell number at 48 h, Library stock concentration: 278 uM). For the same compound, the nuclei count, normalised came to 113% in test [1] (measured here: cell number at 48 h, Library stock concentration: 1.67 mM) and 36.9% in test [1] (setting [17]). For the same compound, the p53-positive nuclei, normalised is -0.0208% (inactive) in test [2] (Library stock concentration: 46 uM); -0.288% (inactive) in test [2] (Library stock concentration: 278 uM); 0.37% (inactive) in test [2] (Library stock concentration: 1.67 mM); 60.9% (active) in test [2] (setting [21]); 0.0309% in test [2] (measured here: p53 positive nuclei at 24 h, Library stock concentration: 46 uM); -0.0893% in test [2] (measured here: p53 positive nuclei at 24 h, Library stock concentration: 278 uM). The p53-positive nuclei, normalised turned out to be 0.2% in test [2] (measured here: p53 positive nuclei at 24 h, Library stock concentration: 1.67 mM) and 4.05% in test [2] (setting [25]).

On to `CCCCCCCCCCCCCCCCOC[C@H](CO)OC(C)=O`, for which the nuclei count, normalised stood at 97.1% in test [1] (setting [3]) and 102% in test [1] (setting [4]). Besides, the p53-positive nuclei, normalised in test [2] (concentration not given here) is -0.0599% (inactive); in test [2] (setting [5]) it was 0.0467%.

Consider `COc1ccc2nc3ccc(OC)cc3c(SCCCN)c2c1`, for which the nuclei count, normalised amounted to 111% in test [1] (setting [10]); 114% in test [1] (setting [11]); 103% in test [1] (setting [12]); 81.6% in test [1] (setting [13]); 119% in test [1] (setting [14]); 115% in test [1] (setting [15]). Besides, the nuclei count, normalised in test [1] (setting [16]) stood at 109%; in test [1] (setting [17]) it was 90.5%. The p53-positive nuclei, normalised was -0.0602% (inactive) in test [2] (setting [18]); -0.0191% (inactive) in test [2] (setting [19]); -0.0521% (inactive) in test [2] (setting [20]); 0.61% (inactive) in test [2] (setting [21]); -0.00591% in test [2] (setting [22]); -0.136% in test [2] (setting [23]). For the same compound, the p53-positive nuclei, normalised in test [2] (setting [24]) stood at 0.00172%; in test [2] (setting [25]) it was 0.819%.

Turning to `CC(C)C(C(=O)Nc1ccc(C(=O)NO)cc1)c1ccccc1` (configuration not stated), the nuclei count, normalised was 45.5% in test [1] (setting [6]) and 32% in test [1] (setting [7]). The p53-positive nuclei, normalised in test [2] (setting [8]) was 48.1% (active); in test [2] (setting [9]), 50.4%.

Take `CC(C)[C@H](C(=O)Nc1ccc(C(=O)NO)cc1)c1ccccc1`: the nuclei count, normalised in test [1] (setting [3]) was determined as 80%; in test [1] (setting [4]) it was 65.6%. Moreover, the p53-positive nuclei, normalised in test [2] (concentration not given here) was 9.18% (inactive); in test [2] (setting [5]), 17.4%.

For `CC(=O)Nc1ccc(C(=O)Nc2ccccc2N)cc1`, the nuclei count, normalised in test [1] (setting [6]) came out at 92.6%; in test [1] (setting [7]) it was 89.8%. The p53-positive nuclei, normalised was 0.127% (inactive) in test [2] (setting [8]) and -0.311% in test [2] (setting [9]).

Take `COc1ccc(F)cc1-c1cnn(CC(=O)Nc2cc(C)nn2C)c1`: the nuclei count, normalised in test [1] (setting [3]) was 95.8%; in test [1] (setting [4]), 92.9%. The results for the p53-positive nuclei, normalised in test [2] (concentration not given here) and in test [2] (setting [5]) were 0.158% (inactive) and -0.0647%, respectively.

On to `CCCCC/C=C/C/C=C/CCCCCCCC(=O)O`, for which the nuclei count, normalised in test [1] (setting [3]) and in test [1] (setting [4]) was 108% in each case. In addition, the p53-positive nuclei, normalised was -0.00219% (inactive) in test [2] (concentration not given here) and -0.0851% in test [2] (setting [5]).
